# Data as given in PubChem BioAssay (NCATS).
# “And” between values parts separate entries of the source, which are not always exact repeats. Equal values may be shown once. Records with an inconclusive call do not appear. Entries that show only a call come without a potency. The source made the active and inactive calls. Unless noted, calls follow the shape of the dose curve; as a rule, active = well fitted curve in the direction sought with a large enough effect; inconclusive = small, poorly fitted or top-dose-only effect, or another doubt; inactive = no such curve, though single readings can be large; an effect the other way counts as inactive or inconclusive.
# Columns and labels:
# [1] = Natriuretic polypeptide receptor (hNpr1) antagonism - Pilot counterscreen GloSensor control cell line (AID 1347045; calls by dose curve; also: series mostly up to about 38 µM)
# Outline: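 HEK293 cGMP-sensor cells; 2% GloSensor reagent 2 h RT; LOPAC compounds in 1:5 titrations 30-50 min; 50 uM SNP 20 min; luminescence pre-read and post-read.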
# [2] = biological target: Atrial natriuretic peptide receptor 1 (Homo sapiens) (UniProt P16066); assay: Natriuretic polypeptide receptor (hNpr1) antagonism - Pilot screen (AID 1347049; calls by dose curve;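 also: agonist-evoked cGMP luminescence read 20 min after hNppA addition; series mostly up to about 58 µM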)
# Atrial natriuretic peptide receptor 1 (Homo sapiens), sequence (P16066 whole entry, looked up): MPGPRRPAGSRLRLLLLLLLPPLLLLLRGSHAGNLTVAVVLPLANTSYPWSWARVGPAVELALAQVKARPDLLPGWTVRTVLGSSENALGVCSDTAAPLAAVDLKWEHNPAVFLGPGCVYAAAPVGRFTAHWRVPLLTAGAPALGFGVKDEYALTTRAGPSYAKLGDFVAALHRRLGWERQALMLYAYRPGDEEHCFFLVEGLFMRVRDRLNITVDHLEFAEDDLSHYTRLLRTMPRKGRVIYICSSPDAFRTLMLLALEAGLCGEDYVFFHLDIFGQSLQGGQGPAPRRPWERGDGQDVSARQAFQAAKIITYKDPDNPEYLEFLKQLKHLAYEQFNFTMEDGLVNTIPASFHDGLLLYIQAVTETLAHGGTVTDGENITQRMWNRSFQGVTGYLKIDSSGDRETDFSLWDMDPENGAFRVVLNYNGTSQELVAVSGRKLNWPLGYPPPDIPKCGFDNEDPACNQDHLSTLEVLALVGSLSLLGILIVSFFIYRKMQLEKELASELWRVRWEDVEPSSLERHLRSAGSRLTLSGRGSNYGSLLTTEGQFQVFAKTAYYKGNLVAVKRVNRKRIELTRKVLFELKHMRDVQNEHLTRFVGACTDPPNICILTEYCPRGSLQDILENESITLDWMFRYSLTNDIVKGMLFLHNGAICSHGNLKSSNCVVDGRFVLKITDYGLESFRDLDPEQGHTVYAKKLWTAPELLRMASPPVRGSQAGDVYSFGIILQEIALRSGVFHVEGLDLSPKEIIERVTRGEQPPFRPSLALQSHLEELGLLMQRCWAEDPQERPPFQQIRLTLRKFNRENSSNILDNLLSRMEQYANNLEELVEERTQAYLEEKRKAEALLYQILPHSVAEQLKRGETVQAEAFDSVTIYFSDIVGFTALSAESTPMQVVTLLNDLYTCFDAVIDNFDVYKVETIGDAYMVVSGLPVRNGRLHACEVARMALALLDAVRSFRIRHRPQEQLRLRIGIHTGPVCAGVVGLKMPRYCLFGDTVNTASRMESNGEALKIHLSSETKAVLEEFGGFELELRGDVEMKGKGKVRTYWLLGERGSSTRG
# Outline: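 cGMP-sensor HEK293/hNpr1 cells, 1500/well, plated overnight at 37C. 2% GloSensor reagent, 2 h RT. Compound (23 nL pin transfer) 30 min RT, baseline luminescence pre-read. 0.1 nM hNppA, 20 min RT, post-read.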
# [3] = biological target: Atrial natriuretic peptide receptor 2 (Homo sapiens) (UniProt P20594); assay: Natriuretic polypeptide receptor (hNpr2) antagonism - Pilot subtype selectivity assay (AID 1347050; calls by dose curve; also: potency is read from the fitted curve at half-maximal effect)
# Atrial natriuretic peptide receptor 2 (Homo sapiens), sequence (P20594 whole entry, looked up): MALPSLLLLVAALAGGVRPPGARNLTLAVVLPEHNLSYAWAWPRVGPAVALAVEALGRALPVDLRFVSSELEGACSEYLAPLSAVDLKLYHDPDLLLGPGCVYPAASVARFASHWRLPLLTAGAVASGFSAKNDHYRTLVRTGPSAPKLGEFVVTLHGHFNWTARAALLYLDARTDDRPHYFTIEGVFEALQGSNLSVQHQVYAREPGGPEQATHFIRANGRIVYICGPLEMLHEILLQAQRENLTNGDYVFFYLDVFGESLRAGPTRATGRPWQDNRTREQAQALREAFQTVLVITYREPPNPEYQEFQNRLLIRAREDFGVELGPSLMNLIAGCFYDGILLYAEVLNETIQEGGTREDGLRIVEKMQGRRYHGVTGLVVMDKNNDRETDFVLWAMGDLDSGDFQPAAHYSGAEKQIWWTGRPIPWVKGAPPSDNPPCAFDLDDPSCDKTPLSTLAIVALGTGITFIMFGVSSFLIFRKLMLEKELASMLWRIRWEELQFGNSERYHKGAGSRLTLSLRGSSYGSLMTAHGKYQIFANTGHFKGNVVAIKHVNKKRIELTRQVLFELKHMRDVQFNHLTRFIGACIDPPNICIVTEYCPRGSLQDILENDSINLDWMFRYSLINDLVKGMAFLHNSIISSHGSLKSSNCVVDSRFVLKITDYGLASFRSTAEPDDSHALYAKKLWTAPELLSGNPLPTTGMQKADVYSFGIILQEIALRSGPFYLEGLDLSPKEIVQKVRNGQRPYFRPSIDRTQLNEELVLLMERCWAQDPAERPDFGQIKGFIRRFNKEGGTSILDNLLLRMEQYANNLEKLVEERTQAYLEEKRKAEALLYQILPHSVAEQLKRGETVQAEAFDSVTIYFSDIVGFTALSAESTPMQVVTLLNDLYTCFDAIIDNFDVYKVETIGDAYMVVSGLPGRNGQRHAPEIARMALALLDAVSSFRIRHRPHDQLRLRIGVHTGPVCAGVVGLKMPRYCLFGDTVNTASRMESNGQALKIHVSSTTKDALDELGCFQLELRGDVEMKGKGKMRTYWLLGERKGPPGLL
# Outline: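 Luminescence from a genetically encoded cGMP luciferase biosensor in hNpr2-expressing HEK293 cells is read before and 20 min after adding 1 nM hNppC. Test compounds, in interplate 1:5 titrations, are added 30-50 min ahead of the agonist.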
# [4] = NS1 protein of Zika virus - qHTS assay to identify small molecule inhibitors in human HEK 293 cells (AID 1347053); also: series mostly up to about 46 µM; nearly all actives have a fitted effect of over 55% in size
# Outline: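 Read-out is a two-antibody TR-FRET for ZIKV NS1, normalized between uninfected cells and infected cells. Compound added 1 h before MR766 infection at MOI 0.5; human HEK 293 cells incubated 24 h, 37 C.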
# [5] = biological target: T1, Tyrosine-protein phosphatase non-receptor type substrate 1 (Homo sapiens) + Leukocyte surface antigen CD47 (Homo sapiens) (UniProt P78324+Q08722); assay: CD47-SIRPalpha protein protein interaction - LANCE assay qHTS validation (AID 1347057; active = well fitted curve in the direction sought with a large enough effect in the signal ratio, with a control signal flat, not every such curve was filed as active; the % refers to the signal ratio; also: series mostly up to about 38 µM)
# T1 sequence (P78324 whole entry, looked up, the tested form may be a part): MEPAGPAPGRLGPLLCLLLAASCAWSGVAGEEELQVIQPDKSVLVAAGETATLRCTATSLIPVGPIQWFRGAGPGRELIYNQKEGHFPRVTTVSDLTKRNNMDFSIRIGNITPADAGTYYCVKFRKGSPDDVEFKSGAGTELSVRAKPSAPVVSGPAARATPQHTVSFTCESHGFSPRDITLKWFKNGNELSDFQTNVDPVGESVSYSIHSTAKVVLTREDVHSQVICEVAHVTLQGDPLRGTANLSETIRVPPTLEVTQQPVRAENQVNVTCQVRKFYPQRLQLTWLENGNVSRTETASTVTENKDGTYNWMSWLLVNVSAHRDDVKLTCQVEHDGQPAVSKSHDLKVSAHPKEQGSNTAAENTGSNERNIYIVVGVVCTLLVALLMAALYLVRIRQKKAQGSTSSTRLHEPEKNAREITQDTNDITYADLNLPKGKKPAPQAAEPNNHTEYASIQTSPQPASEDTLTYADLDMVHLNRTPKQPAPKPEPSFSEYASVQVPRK
# T1 sequence (Q08722 whole entry, looked up, the tested form may be a part): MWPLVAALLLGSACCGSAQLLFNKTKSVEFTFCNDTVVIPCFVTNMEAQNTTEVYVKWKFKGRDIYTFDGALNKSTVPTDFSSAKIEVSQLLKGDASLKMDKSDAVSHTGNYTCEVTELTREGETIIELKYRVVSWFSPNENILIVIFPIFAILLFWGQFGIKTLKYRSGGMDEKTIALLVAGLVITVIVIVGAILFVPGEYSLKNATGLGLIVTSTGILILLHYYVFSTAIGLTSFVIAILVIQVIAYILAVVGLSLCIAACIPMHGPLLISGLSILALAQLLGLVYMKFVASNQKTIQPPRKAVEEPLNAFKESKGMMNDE
# Outline: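 Inhibition of soluble CD47/SIRPalpha ectodomain association by titrated compounds, measured as 665/615 nm time-resolved FRET ratio after sequential 30 min room-temperature incubations.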
# [6] = biological target: T1, Tyrosine-protein phosphatase non-receptor type substrate 1 (Homo sapiens) + Leukocyte surface antigen CD47 (Homo sapiens); assay: CD47-SIRPalpha protein protein interaction - HTRF assay qHTS validation (AID 1347058; active = well fitted curve in the direction sought with a large enough effect in the signal ratio, not every such curve was filed as active; the % refers to the signal ratio; also: series mostly up to about 38 µM)
# Outline: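 Soluble extracellular domains (6His-CD47, Avi-tag-biotinylated SIRPalpha) in PBS pH 7.4 with 0.05% IGEPAL CA-630. Compounds were preincubated 30 min at RT with CD47 and anti-His-Eu, then SIRPalpha and SAV-XL665 were added. TR-FRET 665/615 ratio.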
# [7] = qHTS of pediatric cancer cell lines to identify multiple opportunities for drug repurposing: Primary screen for TC32 cells (AID 1347089); also: nearly all actives have a fitted effect of over 60% in size
# Outline: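 TC32 cells, 500-1,000/well in growth medium, compound-treated 48 h at 37 °C; viability from CellTiter-Glo luminescence. Primary screen: MIPE 11-point (0.78 nM–46 µM final), NPC 8-point (0.59 nM–46 µM final); confirmatory at 11-point dilutions.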
# [8] = qHTS of pediatric cancer cell lines to identify multiple opportunities for drug repurposing: Primary screen for DAOY cells (AID 1347090); also: series mostly up to about 46 µM; nearly all actives have a fitted effect of over 55% in size
# Outline: (§1)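 Viability measured as metabolically active cells via CellTiter-Glo luminescence following 48 hours of compound exposure, 11-point dilutions in confirmatory testing. 500-1,000 cells/well plated 5 hours before dosing; controls were DMSO and 2.3 µM bortezomib.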
# [9] = qHTS of pediatric cancer cell lines to identify multiple opportunities for drug repurposing: Primary screen for SJ-GBM2 cells (AID 1347091)
# Outline: as §1
# [10] = qHTS of pediatric cancer cell lines to identify multiple opportunities for drug repurposing: Primary screen for A673 cells (AID 1347092); also: nearly all actives have a fitted effect of over 45% in size
# Outline: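 A673 cells (500-1,000 cells/well) were treated 48 hours at 37 degrees C with compounds at 11-point (0.78 nM to 46 µM) or 8-point (0.59 nM to 46 µM) dilutions. Viability read by CellTiter-Glo luminescence; concentration-response curves fitted.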
# [11] = qHTS of pediatric cancer cell lines to identify multiple opportunities for drug repurposing: Primary screen for SK-N-MC cells (AID 1347093); also: potency is read from the fitted curve at half-maximal effect
# Outline: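 Metabolically active cells were quantified by ATP-dependent luminescence (CellTiter-Glo, 15 min at room temperature) following 48 h treatment. Cells had been plated at 500-1,000 per well and settled for 5 h beforehand.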
# [12] = qHTS of pediatric cancer cell lines to identify multiple opportunities for drug repurposing: Primary screen for BT-37 cells (AID 1347094); also: series mostly up to about 57 µM
# Outline: (§2)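 CRCs from 8- or 11-point titrations (lowest final 0.59 nM NPC, 0.78 nM MIPE). Cell viability: CellTiter-Glo after 48 h incubation, 15 min room-temperature development, luminescence imaging.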
# [13] = qHTS of pediatric cancer cell lines to identify multiple opportunities for drug repurposing: Primary screen for U-2 OS cells (AID 1347096); also: nearly all actives have a fitted effect of over 50% in size
# Outline: (§3)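 Viability after 48 h compound treatment at 37C, 500-1,000 cells/well, read as ATP luminescence with CellTiter-Glo. Primary screens used 11-point (MIPE, 0.78 nM-46 µM) or 8-point (NPC, 0.59 nM-46 µM) final concentrations; follow-up screens used 11-point dilutions.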
# [14] = qHTS of pediatric cancer cell lines to identify multiple opportunities for drug repurposing: Primary screen for Saos-2 cells (AID 1347097); also: nearly all actives have a fitted effect of over 40% in size; also: potency is read from the fitted curve at half-maximal effect
# Outline: as §2
# [15] = qHTS of pediatric cancer cell lines to identify multiple opportunities for drug repurposing: Primary screen for SK-N-SH cells (AID 1347098); also: nearly all actives have a fitted effect of over 65% in size; also: potency is read from the fitted curve at half-maximal effect
# Outline: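 Cells (500-1,000/well) rested 5 h, then received compounds for 48 h; metabolically active cells were measured by CellTiter-Glo luminescence. Final concentrations spanned up to 46 µM (MIPE, 11-point) or 0.59 nM-46 µM (NPC, 8-point) in primary screens, 11-point in follow-ups.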
# [16] = qHTS of pediatric cancer cell lines to identify multiple opportunities for drug repurposing: Primary screen for LAN-5 cells (AID 1347100)
# Outline: as §3
# [17] = biological target: Parathyroid hormone/parathyroid hormone-related peptide receptor (Homo sapiens) (UniProt Q03431); assay: qHTS for PTHR1 Agonists: Optimization Screen against the NCGC LOPAC library (AID 1347079);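 also: GloSensor cAMP luminescence in HEK-293 GP2 cells expressing human PTHR1 with IBMX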
# Parathyroid hormone/parathyroid hormone-related peptide receptor (Homo sapiens), sequence (Q03431 whole entry, looked up): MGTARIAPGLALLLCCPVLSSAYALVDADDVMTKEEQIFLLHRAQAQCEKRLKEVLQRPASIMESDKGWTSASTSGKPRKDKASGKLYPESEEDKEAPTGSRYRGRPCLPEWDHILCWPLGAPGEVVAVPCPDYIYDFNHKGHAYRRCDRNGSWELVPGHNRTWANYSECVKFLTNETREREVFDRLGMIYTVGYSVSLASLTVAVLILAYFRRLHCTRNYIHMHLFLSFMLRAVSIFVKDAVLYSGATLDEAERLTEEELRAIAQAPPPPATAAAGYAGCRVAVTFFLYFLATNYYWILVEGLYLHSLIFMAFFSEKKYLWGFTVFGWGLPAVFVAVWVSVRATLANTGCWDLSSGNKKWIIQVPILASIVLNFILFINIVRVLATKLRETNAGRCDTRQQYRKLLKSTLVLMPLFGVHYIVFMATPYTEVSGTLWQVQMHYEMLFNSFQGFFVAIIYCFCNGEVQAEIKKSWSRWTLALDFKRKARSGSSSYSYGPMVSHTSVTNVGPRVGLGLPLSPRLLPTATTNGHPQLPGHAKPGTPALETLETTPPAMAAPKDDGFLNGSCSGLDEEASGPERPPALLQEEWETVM
# Outline: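 Signal increase flags agonism. GP2 cells, derived from HEK-293, express human PTHR1 and a GloSensor cAMP construct.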
# [18] = qHTS of pediatric cancer cell lines to identify multiple opportunities for drug repurposing: Primary screen for NB-EBc1 cells (AID 1347095)
# Outline: as §2
# [19] = biological target: T1, Tyrosine-protein phosphatase non-receptor type substrate 1 (Homo sapiens) + Leukocyte surface antigen CD47 (Homo sapiens); assay: CD47-SIRPalpha protein protein interaction - Alpha assay qHTS validation (AID 1347059);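 also: bead proximity luminescence from CD47 binding SIRPalpha after compound preincubation with SIRPalpha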
# Outline: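 SIRPalpha-biotin 25 nM + cpd, 30 min RT, dark; add CD47-His 12.5 nM, 30 min; add Ni-NTA/SAV beads 10 ug/mL, 30 min; AlphaScreen. Buffer PBS pH 7.4 + 0.05% IGEPAL CA-630. Non-biotinylated SIRPalpha as control inhibitor.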
# [20] = qHTS of pediatric cancer cell lines to identify multiple opportunities for drug repurposing: Primary screen for NB1643 cells (AID 1347099); also: nearly all actives have a fitted effect of over 50% in size
# Outline: as §2
SMILES,Potency [1],Potency [2],Potency [3],Potency [4],outcome [5],outcome [6],Potency [7],Potency [8],Potency [9],Potency [10],Potency [11],Potency [12],Potency [13],Potency [14],Potency [15],Potency [16],Potency [17],Potency [18],Potency [19],Potency [20]
CCC1(C)CC(=O)NC1=O (stereo unspecified),inactive,inactive,inactive,inactive,inactive,inactive,inactive,inactive,inactive,inactive,inactive,inactive,inactive,inactive,inactive,inactive,,,,
CC(C)Cc1ccc(C(C)C(=O)O)cc1 (stereo unspecified),inactive,inactive,inactive,inactive,inactive,inactive,inactive,,inactive,inactive,inactive,,,inactive,inactive,inactive,inactive,inactive,,
CC(C)NCC(O)COc1ccc(CCOCC2CC2)cc1 (stereo unspecified),inactive,,inactive,inactive,inactive,inactive,inactive,inactive,inactive,inactive,inactive,inactive,inactive,inactive,inactive,inactive,inactive,inactive,inactive,
CC(CCc1ccc(O)cc1)NCCc1ccc(O)c(O)c1 (stereo unspecified),inactive,inactive,inactive,inactive,inactive,inactive,inactive,inactive,inactive,,,inactive,inactive,18.7 µM (active) and 21.1 µM (active),,,,,,
CN1C(C(=O)Nc2ccccn2)=C(O)c2ccccc2S1(=O)=O,inactive,inactive,inactive,,inactive,,inactive,inactive,inactive,inactive,,,inactive,inactive,inactive,,,,inactive,
CCOC(=O)C(C)(C)Oc1ccc(Cl)cc1,inactive,inactive,inactive,inactive,inactive,inactive,inactive,,inactive,inactive,inactive,inactive,,inactive,inactive,inactive,inactive,,,
O=C(CCCN1CCC(O)(c2ccc(Cl)cc2)CC1)c1ccc(F)cc1,inactive,inactive,inactive,inactive,inactive,inactive,inactive,,,inactive,inactive,inactive,,inactive,,,inactive,inactive,inactive,
Nc1ccn([C@H]2CC[C@@H](CO)O2)c(=O)n1,inactive,inactive,inactive,,inactive,inactive,inactive,,inactive,inactive,18.7 µM (active) and 21.1 µM (active),inactive,inactive,inactive,inactive,inactive,,inactive,,
Cn1cnc2c1c(=O)[nH]c(=O)n2C,inactive,inactive,inactive,,inactive,inactive,inactive,,,,,,,,inactive,,,,,inactive
CN1CCN(C2=Nc3cc(Cl)ccc3Nc3ccccc32)CC1,inactive,inactive,10.4 µM (active),,inactive,inactive,inactive,inactive,inactive,inactive,inactive,inactive,inactive,inactive,15.4 µM (active),inactive,inactive,inactive,,
CN1CCN2c3ccccc3Cc3ccccc3C2C1 (stereo unspecified),inactive,,inactive,inactive,inactive,inactive,inactive,inactive,inactive,inactive,inactive,inactive,,inactive,inactive,,inactive,inactive,inactive,
Cc1ccccc1N1C(=O)c2cc(S(N)(=O)=O)c(Cl)cc2NC1C (stereo unspecified),inactive,inactive,inactive,inactive,,,inactive,inactive,inactive,inactive,inactive,inactive,,inactive,inactive,inactive,inactive,inactive,,inactive
Cc1cn([C@H]2C=C[C@@H](CO)O2)c(=O)[nH]c1=O,inactive,inactive,inactive,,inactive,inactive,inactive,,inactive,inactive,,inactive,inactive,inactive,inactive,inactive,,,,inactive
N[C@@H](Cc1c[nH]c2ccc(O)cc12)C(=O)O,inactive,inactive,inactive,inactive,inactive,inactive,inactive,,inactive,inactive,inactive,,inactive,inactive,,inactive,inactive,,,inactive
Cc1ccc(C(=O)Nc2ccc(S(=O)(=O)O)c3cc(S(=O)(=O)O)cc(S(=O)(=O)O)c23)cc1NC(=O)c1cccc(NC(=O)Nc2cccc(C(=O)Nc3cc(C(=O)Nc4ccc(S(=O)(=O)O)c5cc(S(=O)(=O)O)cc(S(=O)(=O)O)c45)ccc3C)c2)c1,inactive,inactive,inactive,inactive,inactive,,inactive,inactive,inactive,inactive,inactive,inactive,inactive,inactive,inactive,inactive,inactive,inactive,inactive,
